Active and inactive are the calls of the source.
Columns and labels:
[1] = tested on: Wnt5a (protein binding on small-molecule microarray); test: small molecules binding Wnt5a protein – biophysical, small-molecule microarray, 635/667 nm fluorescence, primary screen (AID 1142); conditions: 635 nm fluorescence, higher = more signal;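 also: fluorescence read at 667 nm with signal to noise per printed feature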
[2] = ATP-based viability of Huh7 replicon cells – cell-based, CellTiter-Glo luminescence, basal, 48 h, cytotoxicity control for HCV replication inhibitor project, primary screen (AID 1143); conditions: higher = more signal, called active from +8 up or from −8 down;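 also: Huh7 hepatoma cells carrying a hepatitis C replication reporter with no stimulus; test concentration not given here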
[3] = basal CRE-LacZ reporter activity in PC12 – cell-based, unstimulated, primary screen (AID 1145); conditions: no forskolin, luminescence, 4.5 h, higher = more signal, called active from +8 up or from −8 down
[4] = forskolin-driven CRE-LacZ activity in PC12 – cell-based, CRE-LacZ reporter, forskolin-stimulated, primary screen (AID 1146); conditions: luminescence, 4.5 h, higher = more signal, called active from +8 up or from −8 down;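 also: PC12 cells with 6xCRE LacZ reporter stimulated by forskolin 10 µM; beta-galactosidase reporter signal reflecting CREB driven transcription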
[5] = biological target: Streptavidin (Streptomyces avidinii) (UniProt P22629); test: compounds binding control protein streptavidin – biophysical, small-molecule microarray, 635/667 nm fluorescence, artefact control for SMM compound annotation, primary screen (AID 1147); conditions: higher = more signal;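 also: signal reflects streptavidin binding to arrayed compounds as a control protein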
Sequence of Streptavidin (Streptomyces avidinii) (P22629 whole entry, looked up): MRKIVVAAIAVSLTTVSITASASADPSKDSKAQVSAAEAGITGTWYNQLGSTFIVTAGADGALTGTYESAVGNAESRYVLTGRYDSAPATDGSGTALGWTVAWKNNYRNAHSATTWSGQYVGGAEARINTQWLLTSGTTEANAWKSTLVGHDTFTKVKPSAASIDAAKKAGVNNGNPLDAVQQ

[6] = probe aInhba binding on compound microarray – biochemical, small-molecule microarray, 635/667 nm fluorescence, primary screen (AID 1148); conditions: higher = more signal;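 also: score merges 667nm spot fluorescence with signal-to-noise for antibody binding to printed compounds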
Torsin-1A (Homo sapiens) [7] = biological target: Torsin-1A (Homo sapiens) (UniProt O14656); test: TOR1A wild-type binding on microarray – cell lysate, small-molecule microarray, lysate, 635/667 nm, primary screen (AID 1149); conditions: COS7 hTOR1A-WT lysate, 635 nm fluorescence, higher = more signal
Sequence of Torsin-1A (Homo sapiens) (O14656 whole entry, looked up): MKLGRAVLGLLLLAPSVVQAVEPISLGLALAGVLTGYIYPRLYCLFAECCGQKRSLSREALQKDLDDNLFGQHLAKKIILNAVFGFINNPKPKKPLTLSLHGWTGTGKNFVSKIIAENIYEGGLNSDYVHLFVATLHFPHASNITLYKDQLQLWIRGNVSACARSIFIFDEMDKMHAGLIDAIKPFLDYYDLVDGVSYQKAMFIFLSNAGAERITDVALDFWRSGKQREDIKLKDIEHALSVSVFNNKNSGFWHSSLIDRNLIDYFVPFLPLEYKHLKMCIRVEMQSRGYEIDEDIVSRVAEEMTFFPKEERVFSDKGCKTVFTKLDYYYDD

Torsin-1A (Homo sapiens) [8] = biological target: Torsin-1A (Homo sapiens) (UniProt O14656); test: torsin A mutant lysate binding on microarrays – cell lysate, small-molecule microarray, COS7 lysate, 635/667 nm fluorescence, primary screen (AID 1150); conditions: COS7 hTOR1A mutant lysate, 635 nm fluorescence, higher = more signal;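 also: score pools 667 nm emission and signal to noise measuring lysate protein binding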
[9] = tested on: Sonic hedgehog protein (Shh); test: Sonic hedgehog microarray binding compounds – biochemical, small-molecule microarray, 635/667 nm fluorescence, primary screen (AID 1151); conditions: 635 nm fluorescence, higher = more signal;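 also: Shh protein binding to compounds spotted on small-molecule microarray slides; score combines spot fluorescence intensity with signal-to-noise across triplicate slides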
[10] = optical density shifts of acrAB sulA E. coli – strain DRC41, OD650, 48 h, E. coli filamentation inducer project, primary screen (AID 1152); conditions: higher = more signal, called active from +8 up or from −8 down;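 also: E. coli MC1000 strain DRC41 lacking acrAB efflux pump and sulA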
[11] = probe aLefty1 binding on compound microarray – biochemical, small-molecule microarray, 635/667 nm fluorescence, primary screen (AID 1153); conditions: higher = more signal;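 also: score merges spot fluorescence with signal-to-noise ratio from the scanned slide images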
[12] = plasmodial surface anion channel blockers, osmotic lysis – cell-based, P. falciparum Indochina, OD700, 1 h, primary screen (AID 1154); conditions: P. falciparum Indochina infected RBC osmotic lysis, higher = more signal, called active from +8 up or from −8 down
[13] = plasmodial surface anion channel blockers, osmotic lysis – cell-based, P. falciparum Indochina, OD700, 2 h, primary screen (AID 1155);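 also: lysis reports solute entry through the parasite surface anion channel PSAC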; conditions: P. falciparum Indochina infected erythrocytes, higher = more signal, called active from +8 up or from −8 down
[14] = changes in parasitized red cell lysis, either direction – P. falciparum Indochina, OD700, 3 h, PSAC antagonist project, primary screen (AID 1156); conditions: P. falciparum-infected erythrocytes, osmotic lysis, higher = more signal, called active from +8 up or from −8 down
[15] = plasmodial surface anion channel blockers, osmotic lysis – cell-based, P. falciparum Indochina, OD700, 18 h, primary screen (AID 1157); conditions: P. falciparum Indochina infected erythrocytes, osmotic lysis OD700, 18 h; higher = more signal, called active from +8 up or from −8 down
[16] = S6 kinase pathway phospho-S6 level changes – cell-based, A549, cytoblot, luminescence, serum-stimulated, primary screen (AID 1158); conditions: 5 h, higher = more signal;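 also: serum-stimulated A549 lung adenocarcinoma cells; signal is phosphorylated S6 detected by cytoblot immunostaining with HRP secondary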
[17] = biological target: NADPH oxidase 2 (Homo sapiens) (UniProt P04839); test: compounds shifting NOX2 Amplex Red fluorescence – cell-based, HEK293-NOX2, PMA-stimulated, NOX inhibitor project, primary screen (AID 1159); conditions: 45 min, higher = more signal, called active from +8 up or from −8 down; also: test concentration not given here
Sequence of NADPH oxidase 2 (Homo sapiens) (P04839 whole entry, looked up): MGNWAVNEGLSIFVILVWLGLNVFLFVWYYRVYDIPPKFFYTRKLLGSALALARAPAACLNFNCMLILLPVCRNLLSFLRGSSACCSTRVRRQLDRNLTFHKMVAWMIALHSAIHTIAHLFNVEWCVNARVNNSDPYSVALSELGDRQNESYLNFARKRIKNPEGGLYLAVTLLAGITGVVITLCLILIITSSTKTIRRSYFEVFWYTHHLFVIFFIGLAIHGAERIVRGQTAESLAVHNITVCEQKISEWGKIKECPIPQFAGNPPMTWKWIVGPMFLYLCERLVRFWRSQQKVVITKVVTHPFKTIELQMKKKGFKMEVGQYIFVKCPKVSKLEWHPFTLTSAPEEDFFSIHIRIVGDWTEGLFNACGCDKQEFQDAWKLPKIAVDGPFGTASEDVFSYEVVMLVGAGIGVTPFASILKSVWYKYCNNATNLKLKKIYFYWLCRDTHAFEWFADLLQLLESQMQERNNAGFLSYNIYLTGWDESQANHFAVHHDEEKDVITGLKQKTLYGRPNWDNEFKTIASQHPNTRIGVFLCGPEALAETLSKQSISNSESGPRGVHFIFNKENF

[18] = biological target: NADPH oxidase 4 (Homo sapiens) (UniProt Q9NPH5); test: compounds shifting NOX4 Amplex Red fluorescence – cell-based, HEK293-NOX4, tetracycline-induced, NOX inhibitor project, primary screen (AID 1160); conditions: HEK293-NOX4, Amplex Red H2O2 fluorescence, 45 min; higher = more signal, called active from +8 up or from −8 down
Sequence of NADPH oxidase 4 (Homo sapiens) (Q9NPH5 whole entry, looked up): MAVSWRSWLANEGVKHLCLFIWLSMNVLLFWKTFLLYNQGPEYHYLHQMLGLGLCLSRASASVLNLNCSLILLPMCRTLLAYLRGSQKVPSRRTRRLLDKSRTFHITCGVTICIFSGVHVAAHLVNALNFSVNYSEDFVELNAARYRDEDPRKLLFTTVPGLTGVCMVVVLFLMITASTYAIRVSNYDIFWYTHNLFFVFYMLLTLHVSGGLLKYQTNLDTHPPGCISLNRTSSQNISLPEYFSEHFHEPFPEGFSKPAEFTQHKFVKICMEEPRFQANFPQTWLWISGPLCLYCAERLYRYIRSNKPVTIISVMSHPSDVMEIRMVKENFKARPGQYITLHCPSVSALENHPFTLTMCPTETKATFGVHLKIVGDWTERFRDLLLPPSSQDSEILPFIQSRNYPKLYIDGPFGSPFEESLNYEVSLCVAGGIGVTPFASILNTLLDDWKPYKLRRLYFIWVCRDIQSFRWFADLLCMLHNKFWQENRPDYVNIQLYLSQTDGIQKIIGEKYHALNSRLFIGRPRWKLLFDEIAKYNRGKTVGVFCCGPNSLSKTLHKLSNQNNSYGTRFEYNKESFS

[19] = biological target: NADPH oxidase 5 (Homo sapiens) (UniProt Q96PH1); test: compounds shifting NOX5 Amplex Red fluorescence – cell-based, HEK293-NOX5, NOX inhibitor project, primary screen (AID 1161); conditions: HEK293-NOX5, ionomycin, 45 min, higher = more signal
Sequence of NADPH oxidase 5 (Homo sapiens) (Q96PH1 whole entry, looked up): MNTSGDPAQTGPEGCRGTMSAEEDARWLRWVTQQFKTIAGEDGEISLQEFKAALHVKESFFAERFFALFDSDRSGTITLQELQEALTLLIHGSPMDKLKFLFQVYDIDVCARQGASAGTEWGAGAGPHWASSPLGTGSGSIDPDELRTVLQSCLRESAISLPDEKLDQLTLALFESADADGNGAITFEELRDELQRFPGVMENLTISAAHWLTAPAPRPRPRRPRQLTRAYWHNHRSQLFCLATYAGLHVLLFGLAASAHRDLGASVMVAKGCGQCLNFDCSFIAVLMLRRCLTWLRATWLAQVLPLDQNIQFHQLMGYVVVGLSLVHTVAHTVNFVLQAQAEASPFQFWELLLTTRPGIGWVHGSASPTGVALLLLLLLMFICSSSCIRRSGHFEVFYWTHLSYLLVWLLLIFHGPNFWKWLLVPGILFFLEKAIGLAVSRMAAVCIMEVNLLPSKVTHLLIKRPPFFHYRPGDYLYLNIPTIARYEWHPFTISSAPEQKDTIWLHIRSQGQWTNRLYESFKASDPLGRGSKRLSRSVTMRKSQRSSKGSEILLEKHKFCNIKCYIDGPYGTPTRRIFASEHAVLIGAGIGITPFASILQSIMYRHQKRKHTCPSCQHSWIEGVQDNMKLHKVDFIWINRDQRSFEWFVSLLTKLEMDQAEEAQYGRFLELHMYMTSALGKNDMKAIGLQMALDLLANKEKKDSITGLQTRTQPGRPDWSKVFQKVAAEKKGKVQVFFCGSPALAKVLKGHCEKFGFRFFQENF

SMILES	composite z-score [1]	z-score [2]	z-score [3]	z-score [4]	composite z-score [5]	composite z-score [6]	composite z-score (Torsin-1A (Homo sapiens) [7])	composite z-score (Torsin-1A (Homo sapiens) [8])	composite z-score [9]	z-score [10]	composite z-score [11]	z-score [12]	z-score [13]	z-score [14]	z-score [15]	z-score [16]	z-score [17]	z-score [18]	z-score [19]
C=CC[C@]1(C(=O)OC)N=C(c2ccc(OCCCO)cc2)O[C@H]1c1ccccc1CN=[N+]=[N-]	0.832	-3.72 (inactive)	5.1 (inactive)	-0.911 (inactive)	-1.12	0.0232	0.101	-0.0021	0.0034	0.919 (inactive)	0.419	21.2 (active)	4.18 (inactive)	1.7 (inactive)	0.786 (inactive)	0.363	-3.18 (inactive)	-0.411 (inactive)	-2.23
C=CCN1C(=O)[C@]2(O[C@H](CCn3cc(CCO)nn3)[C@@H]([Si](C)(C)c3ccc(OC)cc3)[C@@H]2C)c2cc(NC(=O)c3ccc(OC)cc3)ccc21	0.46	-4.16 (inactive)	7.29 (inactive)	-1.63 (inactive)	0.132	-0.0598	1.06	0.66	1.61	1.24 (inactive)	0.13	11.3 (active)	-0.0473 (inactive)	0.715 (inactive)	-1.36 (inactive)	0.173	0.891 (inactive)	1.28 (inactive)	0.385
O=C1c2ccccc2[C@](Cc2ccccc2I)(C(=O)NCC(F)(F)F)[C@H](c2ccc(CO)cc2)N1Cc1ccccc1C(F)(F)F	0.12	-0.254 (inactive)	-0.438 (inactive)	-0.112 (inactive)	0.59	-0.268	0.305	0.245	0.137	1.37 (inactive)	-0.597	2.78 (inactive)	0.55 (inactive)	0.564 (inactive)	0.449 (inactive)	0.179	1.27 (inactive)	0.605 (inactive)	2.32
CO[C@H]1COC(=O)[C@H](C)NC(=O)CC=C[C@@H](C)[C@H](NS(=O)(=O)c2ccc(C)cc2)COC(=O)CC=C[C@@H]1C	-0.0879	-0.831 (inactive)	0.429 (inactive)	-1.27 (inactive)	-0.052	-0.123	0.961	0.0627	1.38	-0.154 (inactive)	-0.232	0.868 (inactive)	0.41 (inactive)	0.229 (inactive)	0.33 (inactive)	0.356	0.734 (inactive)	0.631 (inactive)	0.971
CC(=O)Nc1ccc([C@H]2[C@H](C)CC[C@H]3C(=O)N4[C@@H](CC[C@@H](C)[C@@H]4c4ccc(NC(C)=O)cc4)C(=O)N32)cc1	0.165	-0.446 (inactive)	3.09 (inactive)	-0.876 (inactive)	0.627	0.0275	1.17	0.283	1.34	-0.929 (inactive)	-0.045	1.91 (inactive)	0.586 (inactive)	0.699 (inactive)	0.32 (inactive)	-0.164	0.0427 (inactive)	1.25 (inactive)	0.198
CC(C)CN1C(=O)[C@@]2(Cc3ccccc31)c1ccccc1C(=O)N(C1CCCCC1)[C@H]2c1ccc(CO)cc1	-0.194	-2.02 (inactive)	-0.152 (inactive)	-0.876 (inactive)	-1.12	-0.208	-0.475	-0.488	-0.264	1.83 (inactive)	-0.101	0.838 (inactive)	-0.528 (inactive)	-0.0544 (inactive)	-1.24 (inactive)	2.22	-0.236 (inactive)	-1.31 (inactive)	0.441
O=C(CS)NCCCCCNC(=O)[C@H]1C[C@H]2C(=O)N3CCC[C@H]3C(=O)N2[C@H]1c1ccc(O)cc1	0.143	-0.564 (inactive)	-0.528 (inactive)	-1.59 (inactive)	-1.13	-0.024	-0.159	0.0883	1.63	1.65 (inactive)	0.357	2.68 (inactive)	-0.856 (inactive)	-2.55 (inactive)	-1.63 (inactive)	1.24	0.274 (inactive)	0.00663 (inactive)	0.214
Cc1ccc(S(=O)(=O)N[C@H]2COC(=O)CC=C[C@H](C)COC(=O)N[C@@H](C)C(=O)CC=C[C@@H]2C)cc1	0.177	-1.67 (inactive)	1.6 (inactive)	-0.933 (inactive)	-0.184	-0.142	0.771	0.555	1.01	0.0157 (inactive)	-0.191	1.3 (inactive)	0.678 (inactive)	1.1 (inactive)	0.451 (inactive)	1.87	0.142 (inactive)	-1.45 (inactive)	-0.213
CCCCCCc1nc(C2CC2)c(C)c2c1[Si](C(C)C)(C(C)C)OC2	-0.0534	-5.02 (inactive)	0.236 (inactive)	-0.75 (inactive)	-0.0332	-0.0494	0.277	0.305	0.0027	2.16 (inactive)	-0.196	2.89 (inactive)	0.176 (inactive)	-0.162 (inactive)	0.0166 (inactive)	3.38	-0.579 (inactive)	-0.404 (inactive)	-1.38

— PubChem BioAssay
